# Experimental data as given in PubChem BioAssay (Tox21).
# Values joined by “and” are separate entries in the source; they are usually repeats but may differ in a detail not shown here. Equal values may be shown once. Records with an inconclusive call do not appear. Entries that show only a call come without a potency. Some structures have more than one record in an assay (separate samples or runs), and their calls can disagree. Active and inactive are the calls of the source. Calls come from the whole dose curve; as a rule, active = well fitted inhibition curve with a large enough effect in the repeat runs; inconclusive = weak or mixed curves; inactive = no such curve, though single readings can be large or run the other way.
# Target: Cytochrome P450 1A2 (Homo sapiens) (UniProt P05177)
# Sequence (P05177 whole entry, looked up): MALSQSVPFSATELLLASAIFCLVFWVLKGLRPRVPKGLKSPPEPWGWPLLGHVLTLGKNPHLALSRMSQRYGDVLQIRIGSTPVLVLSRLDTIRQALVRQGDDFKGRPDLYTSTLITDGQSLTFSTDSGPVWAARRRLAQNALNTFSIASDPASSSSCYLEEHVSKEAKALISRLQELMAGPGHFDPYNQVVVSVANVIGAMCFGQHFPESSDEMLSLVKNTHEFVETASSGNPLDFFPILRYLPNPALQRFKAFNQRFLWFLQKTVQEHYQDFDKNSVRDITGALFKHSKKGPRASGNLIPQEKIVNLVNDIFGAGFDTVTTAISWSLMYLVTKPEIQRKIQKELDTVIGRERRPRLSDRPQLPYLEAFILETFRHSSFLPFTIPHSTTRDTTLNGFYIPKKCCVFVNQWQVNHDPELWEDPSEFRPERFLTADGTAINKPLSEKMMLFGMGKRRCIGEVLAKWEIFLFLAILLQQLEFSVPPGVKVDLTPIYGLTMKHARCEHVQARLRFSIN
# Assay: Cytochrome P450 Family 1 Subfamily A Member 2 (CYP1A2) small molecule antagonists: luciferase reporter qHTS assay (AID 1671199); note: nearly all actives have a fitted effect of over 50% in size
# Conditions: P450-Glo CYP1A2 enzyme, luciferin luminescence, 1 h; series mostly up to 115 µM
# How it was run: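 Read-out is luminescence from luciferin detection reagent (20 min) proportional to CYP1A2 activity; compounds in DMSO preincubated 10 min with enzyme and proluciferin substrate, then NADPH regeneration solution, 1 h, room temperature.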
# Potency is the fitted concentration of half-maximal effect.
row,SMILES,Potency
1,Cc1ccc(C)c(C)c1,inactive and 29.6 µM (active)
2,CC1=C(CC(=O)O)c2cc(F)ccc2/C1=C\c1ccc(S(C)=O)cc1 (configuration not stated),35.6 µM (active)
3,O=C(O)c1cc(-c2ccccc2)nc2ccccc12,36.9 µM (active)
4,ClC1=C(Cl)C(Cl)(Cl)C(Cl)=C1Cl,inactive
5,OCC1CCCO1 (configuration not stated),inactive
6,CC(C)(C)C1CCC(O)CC1 (configuration not stated),72 µM (active) and inactive
7,CC(C)(CO)COC(=O)C(C)(C)CO,inactive
8,O=C1CCCCC1,inactive
9,CNC[C@H](O)[C@@H](O)[C@H](O)[C@H](O)CO,inactive
10,CC1=C(/C=C/C(C)=C/C=C/C(C)=C/CO)C(C)(C)CCC1,20.3 µM (active)
11,OCC#CCO,inactive
12,Cc1cc(Cc2ccc(N)c(C)c2)ccc1N,6.33 µM (active) and 14.2 µM (active)
13,CS(=O)(=O)c1ccc([C@@H](O)[C@@H](CO)NC(=O)C(Cl)Cl)cc1,inactive
14,CCCCCCCCCCC=CC1CC(=O)OC1=O (configuration not stated),inactive
15,S=c1nc[nH]c2nc[nH]c12,inactive
16,CCCCCCCCCC(=O)O,inactive
17,C=C(C)C(=O)OCC(CC)(COC(=O)C(=C)C)COC(=O)C(=C)C,32.2 µM (active) and 27.8 µM (active)
18,Oc1ccc(OCc2ccccc2)cc1,19.6 µM (active) and 15.5 µM (active)
19,CCCCOCCOCCOC(=O)CCCCC(=O)OCCOCCOCCCC,inactive
20,Cn1c([N+](=O)[O-])cnc1COC(N)=O,inactive
21,CCCCC(CC)COC(C)=O (configuration not stated),inactive
22,OC1CCCC1,inactive
